Records with an inconclusive call do not appear. The source made the active and inactive calls. Unless noted, calls come from the whole dose curve.
Key:
[1] = Nuclear factor erythroid 2-related factor 2/antioxidant responsive element (Nrf2/ARE) small molecule agonists: qHTS cell viability counter screen in human keratinocytes (AID 1919968; active = well fitted curve in the direction sought with a large enough effect in the repeat runs; an effect the other way counts as inactive or inconclusive; note: nearly all actives have a fitted effect of over 55% in size)
Method in brief: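 KeratinoSens cells (HaCaT keratinocytes stably carrying an ARE-luciferase reporter) were seeded at 1,500 cells/well and rested 5 h at 37 C/5% CO2. They were then exposed to compounds in DMSO for 23 h. Viability was read by CellTiter-Fluor fluorescence after 1 h.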

[2] = Nuclear factor erythroid 2-related factor 2/antioxidant responsive element (Nrf2/ARE) small molecule agonists: luciferase reporter gene qHTS assay in human keratinocytes (AID 1919969); note: nearly all actives have a fitted effect of over 35% in size
[3] = target: Gonadotropin-releasing hormone receptor (Homo sapiens) (UniProt P30968); assay: Human gonadotropin-releasing hormone receptor (GnRHR) small molecule agonists, calcium flux assay in GnRHR-HEK293 cells (AID 1920063); note: nearly all actives have a fitted effect of over 35% in size
Method in brief: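 HEK293 cells stably expressing human GnRHR were plated 18 h at 37 °C, loaded with calcium dye 1 h at 37 °C, then given compound in agonist mode; fluorescence (Ex/Em 480/540) read kinetically for 3 min at 1 s intervals.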

[4] = target: KiSS-1 receptor (Homo sapiens) (UniProt Q969F8); assay: Human kisspeptin (KISS1R) small molecule agonists, calcium flux assay in KISS1R-HEK293 cells (AID 1920064; active = well fitted curve in the direction sought with a large enough effect in the repeat runs; an effect the other way counts as inactive or inconclusive)
Method in brief: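 HEK293 cells stably expressing human KISS1R were plated 18 h at 37 °C, loaded with calcium dye for 1 h at 37 °C, then given compound by pin tool. Fluorescence (Ex/Em 480/540) was read kinetically for 3 min.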

[5] = G protein-coupled receptor (GPCR) small molecule agonists, calcium flux assay: HEK293 wild type cell line counter screen (AID 1920065)
Method in brief: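 Cells were plated and cultured 18 h at 37 C/5% CO2, then loaded with calcium dye for 1 h at 37 C. Compounds in DMSO were pin-transferred in agonist mode, and fluorescence (Ex/Em 480/540) was read kinetically for 3 min at 1 s intervals.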

[6] = p53 small molecule agonists, cell-based qHTS assay with human liver microsomes (AID 1963577)
Method in brief: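 Fluorescence of the beta-lactamase reporter in p53RE-bla cells, detected with LiveBLAzer substrate (2 h, room temperature, dark), served as the read-out after 16 h compound exposure at 37 C with human liver microsomes and NADPH, each 0.5 mg/mL final.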

[7] = p53 small molecule agonists, cell-based qHTS assay with rat liver microsomes (AID 1963578)
Method in brief: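 Cells carrying a p53 response element–beta-lactamase reporter were plated and rested 5 h, then dosed with compound in DMSO plus rat liver microsomes and NADPH, each at 0.5 mg/mL final. After 16 h at 37 C, LiveBLAzer substrate was added for 2 h.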

[8] = p53 small molecule agonists, cell-based qHTS assay with human liver microsomes: qHTS cell viability counter screen (AID 1963579); note: nearly all actives have a fitted effect of over 45% in size
Method in brief: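 Cytotoxicity counter screen: p53RE-bla, 4,000 cells/well; 5 h settle, 37 C/5% CO2; cpd + HLM 0.5 mg/mL + NADPH 0.5 mg/mL (final); 16 h, 37 C; CellTiter-Glo, 30 min RT, luminescence.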

[9] = p53 small molecule agonists, cell-based qHTS assay with rat liver microsomes: qHTS cell viability counter screen (AID 1963580); note: nearly all actives have a fitted effect of over 45% in size
Method in brief: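 p53RE-bla HCT-116 cells (4,000/well) rested 5 h at 37 C, then given Tox21 compounds in DMSO with rat liver microsomes (0.5 mg/mL final) plus NADPH (0.5 mg/mL final) for 16 h at 37 C. Viability read by CellTiter-Glo luminescence after 30 min at room temperature.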

[10] = p53 small molecule agonists, cell-based qHTS assay (AID 1963582; active = well fitted activation curve with a large enough effect in the signal ratio in the repeat runs, not every such curve was filed as active; the % refers to the signal ratio)
Method in brief: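 p53RE-bla beta-lactamase reporter cells rested 5 h at 37 C/5% CO2, then received compounds in DMSO by pin transfer and were incubated 16 h at 37 C. LiveBLAzer B/G FRET substrate was loaded for 2 h at room temperature before fluorescence reading.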

[11] = target: 5-hydroxytryptamine receptor 2A (Homo sapiens) (UniProt P28223); assay: 5-hydroxytryptamine receptor 2A (HTR2A) small molecule antagonists, cell-based qHTS assay (AID 1963586); note: nearly all actives have a fitted effect of over 45% in size
Method in brief: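 Antagonist-mode intracellular calcium assay: DOI (4 nM) added after 5 min compound pre-incubation at room temperature to dye-loaded HTR2A-CHO cells. Fluorescence followed for 3 min, sampled every second.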

[12] = target: 5-hydroxytryptamine receptor 2A (Homo sapiens) (UniProt P28223); assay: 5-hydroxytryptamine receptor 2A (HTR2A) small molecule agonists, cell-based qHTS assay (AID 1963587); note: nearly all actives have a fitted effect of over 30% in size
Method in brief: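 HTR2A-CHO cells, plated 18 h at 37 C/5% CO2, dye-loaded 1 h at 37 C; compounds in DMSO added by pin tool (agonist mode). Intracellular calcium flux read as kinetic fluorescence on FDSS over 2 min at 1 s intervals.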

[13] = target: Muscarinic acetylcholine receptor M1 (Homo sapiens) (UniProt P11229); assay: Cholinergic receptor muscarinic 1 (CHRM1) small molecule antagonists, cell-based qHTS assay (AID 1963588); note: nearly all actives have a fitted effect of over 40% in size
Method in brief: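 CHRM1-CHO calcium-flux assay, antagonist mode. Cells were seeded 18 h, dye-loaded 1 h at 37 C and given compound for 5 min at RT, then acetylcholine was added at 50nM. FDSS fluorescence was read 3 min; 15 concentrations, three runs.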

[14] = target: Muscarinic acetylcholine receptor M1 (Homo sapiens) (UniProt P11229); assay: Cholinergic receptor muscarinic 1 (CHRM1) small molecule agonists, cell-based qHTS assay (AID 1963589); note: nearly all actives have a fitted effect of over 35% in size
Method in brief: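 CHO cells stably expressing human CHRM1, seeded 18 h at 37 C/5% CO2, dye-loaded 1 h at 37 C, then given compound in agonist mode; intracellular calcium fluorescence read kinetically at 1 s intervals. Fifteen concentrations, three independent runs.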

[15] = cAMP Responsive Elements (CRE) small molecule agonists, cell-based qHTS assay (AID 1963590)
Method in brief: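 CRE-bla HEK 293T cells in DMEM with 10% dialyzed FBS, NEAA, pyruvate and 25 mM HEPES were plated 18 h at 37 C/5% CO2, then exposed to compounds in DMSO for 3 h before LiveBLAzer B/G FRET substrate addition.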

[16] = cAMP Responsive Elements (CRE) small molecule antagonists, cell-based qHTS assay (AID 1963591; active = well fitted inhibition curve with a large enough effect in the signal ratio in the repeat runs, not every such curve was filed as active; the % refers to the signal ratio)
Method in brief: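 CRE-bla HEK293T cells were plated 18 h at 37 °C/5% CO2, pinned with compound in DMSO, then stimulated with NKH477 at 0.25 uM final for 3 h. LiveBLAzer B/G FRET substrate was added and plates incubated 2 h at room temperature.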

[17] = target: Beta-2 adrenergic receptor (Homo sapiens) (UniProt P07550); assay: Adrenergic beta2 receptor (ADRB2) small molecule antagonists, cell-based qHTS assay (AID 1963592); note: series mostly up to about 92 µM; nearly all actives have a fitted effect of over 50% in size
Method in brief: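 Cells (CHO, stable ADRB2 overexpression) incubated 18-20hr at 37C; compounds added from DMSO; agonist mix (1nM isoproterenol, 100uM IBMX, 25uM Ro-20-1724) added; 0.5hr RT; d2-cAMP and anti-cAMP-cryptate added; 1hr RT; 665/615 nm read.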

[18] = target: D(2) dopamine receptor (Homo sapiens) (UniProt P14416); assay: Dopamine D2 receptor (DRD2) small molecule agonists, cell-based qHTS assay (AID 1963594); note: nearly all actives have a fitted effect of over 35% in size
Method in brief: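 HEK293 cells stably expressing DRD2 were cultured 24 h at 37 C, then given Ro20-1724 (0.1 mM final) and compounds for 10 min at room temperature. NKH477 (200nM) was then added for 30 min. cAMP was read by HTRF.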

[19] = target: D(2) dopamine receptor (Homo sapiens) (UniProt P14416); assay: Dopamine D2 receptor (DRD2) small molecule antagonists, cell-based qHTS assay (AID 1963595; active = well fitted inhibition curve with a large enough effect in the signal ratio in the repeat runs, with a control signal flat; the % refers to the signal ratio)
Method in brief: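 Antagonism was scored as restored cAMP in HEK293-DRD2 cells. These cells were stimulated with 200 nM NKH477 and 12 nM quinpirole for 30 min at room temperature, in the presence of 0.1 mM Ro20-1724.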

[20] = p53 small molecule agonists, cell-based qHTS assay: qHTS cell viability counter screen (AID 1963581); note: nearly all actives have a fitted effect of over 45% in size
Method in brief: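 p53RE-bla HCT-116 cells were exposed to compounds for 16 h at 37 C; after the beta-lactamase FRET read in the same wells, CellTiter-Glo was added and luminescence (intracellular ATP) read after 30 min at room temperature.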

Measured: Potency

Muscarinic acetylcholine receptor M1 (Homo sapiens), sequence (P11229 whole entry, looked up): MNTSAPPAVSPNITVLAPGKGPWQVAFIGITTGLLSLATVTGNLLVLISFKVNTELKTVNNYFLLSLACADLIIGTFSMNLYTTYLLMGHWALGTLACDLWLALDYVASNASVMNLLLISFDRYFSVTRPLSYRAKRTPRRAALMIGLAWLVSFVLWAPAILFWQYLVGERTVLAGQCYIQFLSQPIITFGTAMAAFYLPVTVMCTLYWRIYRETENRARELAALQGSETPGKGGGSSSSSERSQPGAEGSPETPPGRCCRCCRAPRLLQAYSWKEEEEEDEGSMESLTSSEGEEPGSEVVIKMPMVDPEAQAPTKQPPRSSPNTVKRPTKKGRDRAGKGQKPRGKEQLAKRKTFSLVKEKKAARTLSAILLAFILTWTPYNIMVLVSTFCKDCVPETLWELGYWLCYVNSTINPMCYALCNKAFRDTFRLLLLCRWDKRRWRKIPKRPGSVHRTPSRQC
5-hydroxytryptamine receptor 2A (Homo sapiens), sequence (P28223 whole entry, looked up): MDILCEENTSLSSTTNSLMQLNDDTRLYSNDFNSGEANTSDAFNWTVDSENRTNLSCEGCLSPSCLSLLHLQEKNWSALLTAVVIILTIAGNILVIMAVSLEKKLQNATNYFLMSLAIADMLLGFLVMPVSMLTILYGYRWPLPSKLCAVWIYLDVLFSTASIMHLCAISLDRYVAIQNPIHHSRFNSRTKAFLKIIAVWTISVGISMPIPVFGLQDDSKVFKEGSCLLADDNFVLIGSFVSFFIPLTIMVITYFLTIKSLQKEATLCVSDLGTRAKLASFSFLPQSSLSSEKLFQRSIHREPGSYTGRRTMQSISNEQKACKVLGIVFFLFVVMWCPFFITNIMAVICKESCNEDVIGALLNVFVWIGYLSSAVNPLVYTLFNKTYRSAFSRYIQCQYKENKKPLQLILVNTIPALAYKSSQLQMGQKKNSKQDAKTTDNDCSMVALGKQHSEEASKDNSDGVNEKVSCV
KiSS-1 receptor (Homo sapiens), sequence (Q969F8 whole entry, looked up): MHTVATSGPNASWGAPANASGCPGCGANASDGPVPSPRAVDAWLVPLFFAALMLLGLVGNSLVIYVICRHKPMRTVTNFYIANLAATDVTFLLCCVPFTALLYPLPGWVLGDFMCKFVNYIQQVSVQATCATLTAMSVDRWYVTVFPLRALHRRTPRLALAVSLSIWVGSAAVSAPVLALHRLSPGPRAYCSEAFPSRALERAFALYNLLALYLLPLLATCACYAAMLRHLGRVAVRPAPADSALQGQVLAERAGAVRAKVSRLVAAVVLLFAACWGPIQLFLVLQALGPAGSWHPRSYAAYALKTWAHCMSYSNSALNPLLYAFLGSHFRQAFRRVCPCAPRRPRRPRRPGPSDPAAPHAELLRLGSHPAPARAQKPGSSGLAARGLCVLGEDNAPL
Gonadotropin-releasing hormone receptor (Homo sapiens), sequence (P30968 whole entry, looked up): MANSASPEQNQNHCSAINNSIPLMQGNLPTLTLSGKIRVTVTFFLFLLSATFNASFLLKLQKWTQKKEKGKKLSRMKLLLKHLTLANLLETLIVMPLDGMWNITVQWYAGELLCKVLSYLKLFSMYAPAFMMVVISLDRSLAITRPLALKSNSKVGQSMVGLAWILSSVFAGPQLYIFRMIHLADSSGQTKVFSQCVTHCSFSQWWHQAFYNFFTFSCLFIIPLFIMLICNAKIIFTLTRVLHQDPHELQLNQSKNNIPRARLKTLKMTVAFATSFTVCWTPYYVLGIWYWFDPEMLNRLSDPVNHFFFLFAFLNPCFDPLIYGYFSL
Beta-2 adrenergic receptor (Homo sapiens), sequence (P07550 whole entry, looked up): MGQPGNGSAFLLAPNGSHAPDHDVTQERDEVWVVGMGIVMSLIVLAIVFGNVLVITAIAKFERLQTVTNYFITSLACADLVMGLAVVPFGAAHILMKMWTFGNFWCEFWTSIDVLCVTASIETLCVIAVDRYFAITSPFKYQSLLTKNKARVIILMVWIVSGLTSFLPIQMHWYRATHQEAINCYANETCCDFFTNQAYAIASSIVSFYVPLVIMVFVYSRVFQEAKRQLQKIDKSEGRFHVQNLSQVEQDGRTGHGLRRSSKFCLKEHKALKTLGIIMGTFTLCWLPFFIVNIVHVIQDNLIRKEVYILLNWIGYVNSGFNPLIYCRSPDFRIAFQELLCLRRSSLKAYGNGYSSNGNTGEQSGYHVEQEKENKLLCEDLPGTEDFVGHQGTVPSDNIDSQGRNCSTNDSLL
D(2) dopamine receptor (Homo sapiens), sequence (P14416 whole entry, looked up): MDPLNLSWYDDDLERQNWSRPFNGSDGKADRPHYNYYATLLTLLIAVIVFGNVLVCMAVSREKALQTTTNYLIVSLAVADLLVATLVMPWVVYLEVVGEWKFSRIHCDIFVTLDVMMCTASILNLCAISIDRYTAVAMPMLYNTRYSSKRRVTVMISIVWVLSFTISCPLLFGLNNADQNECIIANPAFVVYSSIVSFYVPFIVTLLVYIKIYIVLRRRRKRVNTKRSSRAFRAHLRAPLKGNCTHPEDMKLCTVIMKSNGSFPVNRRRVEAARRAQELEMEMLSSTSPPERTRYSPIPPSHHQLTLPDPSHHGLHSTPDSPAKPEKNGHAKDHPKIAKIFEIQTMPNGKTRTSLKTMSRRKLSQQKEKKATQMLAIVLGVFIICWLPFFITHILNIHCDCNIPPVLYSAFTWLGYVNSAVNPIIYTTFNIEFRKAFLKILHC

CC(C)CC=O
not listed: [20]
inactive: all other assays above

CCN(C=O)CC
not listed: [9]
inactive: all other assays above

C=CCCCCCCCCC(=O)OCCCC
not listed: [9] | [18] | [19]
inactive: all other assays above

CC(CCO)CCc1ccccc1 (stereo unspecified)
not listed: [20]
inactive: all other assays above

N=C(N)c1ccccc1
not listed: [18] | [20]
inactive: all other assays above

CN(C)CCCNCCC#N
not listed: [10] | [14] | [20]
inactive: all other assays above

c1cnc2cc3c(cc2n1)C1CNCC3C1
not listed: [20]
inactive: all other assays above

O=S(=O)(O)c1cccc2c(S(=O)(=O)O)cccc12
not listed: [9]
inactive: all other assays above

CCC(=O)CC
not listed: [9]
inactive: all other assays above

CCCCCCCCCCCCCCCC(=O)NCCO
not listed: [9] | [15] | [19]
inactive: all other assays above

Cc1cc(N)no1
not listed: [9]
inactive: all other assays above

CO/N=C(/C(=O)N[C@@H]1C(=O)N2C(C(=O)O)=C(COC(N)=O)CS[C@H]12)c1ccco1
not listed: [9] | [14]
inactive: all other assays above

O=C1CC(c2ccc(Cl)cc2)CC(=O)N1
not listed: [9]
inactive: all other assays above

O=c1[nH]cnc2c1ncn2[C@@H]1O[C@H](CO)[C@@H](O)[C@H]1O
not listed: [9] | [12] | [15]
inactive: all other assays above

— PubChem BioAssay (Tox21)
